Hits are enriched below; roughly 11% of the tested compounds scored in any of these assays.
L3MBTL1 inh – qHTS Assay for the Inhibitors of L3MBTL1; Lethal(3)malignant brain tumor-like protein 1 (Homo sapiens), Q9Y468; AlphaScreen L3MBTL1–H3K9me1 peptide binding; Potency, µM (series often up to 57.1 µM), for inactives: at the highest dose activity, negative = inhibition, most hits filed as inhibitors; hit rate 0.66% among 230,000; AID 485360, 2010; further: potency means the concentration at half of the fitted maximal effect; on the % scale 0 is the no-effect control and ±100 the full control effect; nearly all actives have a fitted effect of over 60% in size
Target sequence (Q9Y468 whole entry, looked up): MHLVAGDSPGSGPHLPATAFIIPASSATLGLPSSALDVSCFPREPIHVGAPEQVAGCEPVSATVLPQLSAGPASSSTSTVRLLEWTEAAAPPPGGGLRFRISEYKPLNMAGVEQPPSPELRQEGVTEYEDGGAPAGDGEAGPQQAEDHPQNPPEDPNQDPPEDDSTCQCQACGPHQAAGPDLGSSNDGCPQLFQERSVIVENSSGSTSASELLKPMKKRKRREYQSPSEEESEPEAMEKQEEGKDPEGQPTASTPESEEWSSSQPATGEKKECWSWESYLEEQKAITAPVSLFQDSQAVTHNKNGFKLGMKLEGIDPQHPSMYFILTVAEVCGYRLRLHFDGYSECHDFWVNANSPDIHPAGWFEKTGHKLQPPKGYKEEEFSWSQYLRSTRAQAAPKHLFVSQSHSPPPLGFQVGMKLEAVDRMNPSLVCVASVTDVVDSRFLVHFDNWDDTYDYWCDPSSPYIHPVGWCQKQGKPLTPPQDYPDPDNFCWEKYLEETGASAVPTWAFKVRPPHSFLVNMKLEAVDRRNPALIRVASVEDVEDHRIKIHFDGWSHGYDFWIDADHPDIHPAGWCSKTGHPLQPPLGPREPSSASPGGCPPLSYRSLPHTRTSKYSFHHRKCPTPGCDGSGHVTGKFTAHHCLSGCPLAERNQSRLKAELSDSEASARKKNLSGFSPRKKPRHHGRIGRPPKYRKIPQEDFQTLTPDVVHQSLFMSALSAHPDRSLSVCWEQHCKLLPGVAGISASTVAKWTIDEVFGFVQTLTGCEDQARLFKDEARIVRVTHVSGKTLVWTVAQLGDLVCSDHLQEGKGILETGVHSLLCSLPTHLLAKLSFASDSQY
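Read-out is AlphaScreen signal from streptavidin donor and nickel chelate acceptor beads (10 ug/mL final each) bridging L3MBTL1 (50 nM) and biotinylated K9-monomethylated H3(1-15) peptide (75 nM), after 30 min compound exposure at room temperature.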
G9a inh – qHTS Assay for Inhibitors of Histone Lysine Methyltransferase G9a; Histone-lysine N-methyltransferase EHMT2 (Homo sapiens), Q96KQ7; G9a H3K9 monomethylation, AlphaScreen, 2 h; Potency, µM (top dose mostly 102 µM), without a hit: at the top dose activity, negative = inhibition, most hits filed as inhibitors; hit rate 8.8% among 350,000; further: potency means the concentration at half of the fitted maximal effect; on the % scale 0 is the no-effect control and ±100 the full control effect; nearly all actives have a fitted effect of over 75% in size
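AlphaScreen read-out: biotin-H3K9 peptide (500 nM) methylation by 20 nM enzyme with 20 uM SAM, 2 h at room temperature after 15 min compound preincubation; anti-monomethyl H3K9 antibody plus donor/acceptor beads, 10 min dark.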
JMJD2A Tudor – qHTS Assay for Inhibitors of JMJD2A-Tudor Domain. Lysine-specific demethylase 4A (Homo sapiens), O75164. AlphaScreen JMJD2A-Tudor / H3K4me3 peptide binding. Potency, µM (titrated, usually from 114 µM), inactives show at the highest dose activity change, negative = inhibition, most hits filed as inhibitors. hit rate 4.4% among 390,000. AID 504339, 2011; further: potency means the concentration at half of the fitted maximal effect; on the % scale 0 is the no-effect control and ±100 the full control effect; nearly all actives have a fitted effect of over 50% in size
PI5P4K alpha inh – qHTS for Inhibitors of phosphatidylinositol 5-phosphate 4-kinase (PI5P4K); Phosphatidylinositol 5-phosphate 4-kinase type-2 alpha (Homo sapiens), P48426; max response, %; PI5P4Kalpha enzyme, ADP-Glo luminescence, 60 min; stronger effect = lower value; hit rate 1.2% among 330,000; active means max response of -50% or lower; inconclusive means between -30% and -50%; inactive means -30% or higher; further: value at the top dose of about 77 µM; on the % scale 0 is the no-effect control and ±100 the full control effect
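Controls without substrate or without enzyme flank wells where PI5P4Kalpha converts substrate using 5 microM ATP (final). Incubation lasts 60 minutes at room temperature; ADP formed is read by ADP-Glo luminescence.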
HP1b chromo inh – HTS for Inhibitors of HP1-beta Chromodomain Interactions with Methylated Histone Tails; hit rate 0.56% among 390,000; AID 540317, 2011; AlphaScreen HP1-beta / biotin-H3K9me3 peptide binding; Potency, µM (highest dose often 114 µM), for inactives: at the highest dose activity change, negative = inhibition, usual class: inhibitors; Chromobox protein homolog 1 (Homo sapiens), P83916; further: potency means the concentration at half of the fitted maximal effect; nearly all actives have a fitted effect of over 70% in size
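AlphaScreen: HP1-beta (50 nM) preformed 30 min with biotin-H3(1-18)K9me3 peptide (50 nM) in PBS pH 7.4, 0.01% Tween-20. Compound added for 30 min at RT, then streptavidin donor/nickel chelate acceptor beads (10 ug/mL) for 30 min.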
BAZ2B block – qHTS Assay for Inhibitors of BAZ2B | hit rate 4.4% among 360,000 | AlphaScreen BAZ2B-H3K14Ac peptide displacement | Potency, µM (highest dose often 114 µM), for inactives: top-dose activity change, negative = inhibition, actives largely listed as inhibitors | Bromodomain adjacent to zinc finger domain protein 2B (Homo sapiens), Q9UIF8; further: potency means the concentration at half of the fitted maximal effect; on the % scale 0 is the no-effect control and ±100 the full control effect; nearly all actives have a fitted effect of over 60% in size
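Protein-peptide AlphaScreen: BAZ2B 50 nM, b-H3K14Ac 50 nM, 1x PBS pH 7.4 + 0.01% Tween-20. Preincubation 30 min RT; cpd 30 min RT (top 110 uM); beads 20 min RT, light-protected.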
Numbers without * were called inactive; ? = inconclusive; / = not tested or not shown; [ ] = dose if it differs, or a comment. Unless noted, the call rests on the fitted dose curve; in most records, active means well fitted inhibition curve with a large enough effect; inconclusive means small, poorly fitted or top-dose-only effect; inactive means no such curve, though single readings can be large or run the other way.

SMILES	L3MBTL1 inh	G9a inh	JMJD2A Tudor	PI5P4K alpha inh	HP1b chromo inh	BAZ2B block
C/C(=N/NS(=O)(=O)c1cccc([N+](=O)[O-])c1)c1ccncc1	/	35.5µM*	-17.9%	-1.3	39.1%	?
O=C(c1cccc([N+](=O)[O-])c1)N1CCN(S(=O)(=O)/C=C/c2ccccc2)CC1	-0.4%	8.91µM*	-10.5%	1.8	28.6%	10.9%
COc1cc(OC)c(NC(=O)c2c(N3CCCC3=O)c3cc(C)ccc3n2C)cc1Cl	/	-17.4%[59 µM]	-11.4%	/	13.2%	-20.9%
Cc1ccccc1NC(=O)c1c(NC(=O)Cc2ccccc2)sc2c1CCC2	/	-11.7%[59 µM]	-9.2%	/	51.7%	3.4%
CCCN(CCC)CCCNC(=O)c1cc2c(=O)oc3ccc(C)cc3c2s1	/	-2.2%[59 µM]	-17.8%	/	16.9%	-14.0%
CC(=O)c1ccc(NC(=S)Nc2ccc3cn[nH]c3c2)cc1	-7.6%	44.7µM*	-31.1%[57.1 µM]	5.3	-3.9%	-11.8%
CCCNc1[nH]c(=O)n(C)c(=O)c1N=O	1.6%	39.8µM*	50.1µM*	?	-0.3%	-38.4%[57.1 µM]
CC(C)C[C@H]1CNC(=O)C(=O)N1C[C@H](Cc1ccc(O)cc1)NC(=O)Cc1ccccc1	/	/	/	-0.3	/	/
CCCCN1C(=O)C(O)=C(C(C)=O)C1c1ccccc1[N+](=O)[O-] (stereo not drawn)	3.9%	?	-27.1%	-0.8	42.1%	?
COC(=O)c1ccc2c(=O)n(CCCN3CCCC3=O)c(=S)[nH]c2c1	10.2%	-30.4%[12.7 µM]	?	/	27.2%	70.8µM*
CCOC(=O)c1cc(C)n(CC2CCC(C(=O)Nc3ccccc3OC)CC2)c1C (stereo not drawn)	/	?	-33.8%	/	17.1%	-31.1%
CN(C)c1ccc(CNc2ncnc3sccc23)cc1	/	12.6µM*	-35.3%	-3.1	2.8%	-36.3%
CC1CCC(NS(=O)(=O)c2ccc(Cl)nc2)CC1 (stereo not drawn)	7.6%	50.1µM*	2.1%	4.7	25.3%	14.1%
Cc1ccc(CNC(=O)[C@H]2C[C@@H]2[C@H](NP(=O)(c2ccccc2)c2ccccc2)c2ccccc2)o1	-4.7%	50.1µM*	-10.8%	-12.7	29.8%	?
O=C(NN1C(=O)/C(=C/c2cccc(O)c2)SC1=S)c1ccccc1O	/	-8.2%[59 µM]	44.7µM*	-18.5	-18.4%[57 µM]	44.7µM*
C=CCc1ccccc1OCC(O)CN1CCN(c2ccc(C)cc2)CC1 (stereo not drawn)	-17.4%	12.6µM*	3.55µM*	/	?	28.2µM*
CC(C)(C)c1ccc(C(=O)N2CCCC(c3nc4c(nnn4Cc4cccc(F)c4)c(=O)[nH]3)C2)cc1 (stereo not drawn)	/	-10.1%[59 µM]	-28.5%	/	2.5%	?
Cc1ccc(-c2csc(=Nc3ccc(F)cc3)n2Cc2ccc3c(c2)OCO3)cc1C	/	14.1µM*	50.1µM*	/	?	4.47µM*
O=C(OCc1cc(=O)n2nc(-c3cccs3)sc2n1)c1cccc(F)c1	/	10.3%[59 µM]	?	/	70.7%	?
COc1cc(Cl)c(C)cc1Nc1nc2ccccc2n2cnnc12	/	-23.3%[59 µM]	-8.0%	/	24.4%	1.6%
Cc1ccc(-n2ncc3c(Nc4cccc(C(F)(F)F)c4)ncnc32)cc1C	/	-5.0%[59 µM]	-11.0%	/	57.8%	9.6%
Cc1ccc(C)c(S(=O)(=O)NCCc2csc(-c3ccc(Cl)cc3)n2)c1	/	14.8%[59 µM]	4.5%	/	23.6%[57 µM]	29.8%
COc1ccc(C(=O)Nc2ccc(-c3nnn(CC(=O)N4CCN(C(=O)c5ccco5)CC4)n3)cc2)cc1	3.0%	50.1µM*	-20.7%	5.9	16.5%	79.4µM*
CN1CCN(C(=O)CSc2nnc(COc3ccccc3)o2)CC1	/	39.8µM*	-6.0%	0.1	14.5%	-2.4%
CN1CCN(C2=C(NS(=O)(=O)c3cccs3)C(=O)c3ccccc3C2=O)CC1	-10.9%	?	-19.3%	4.6	-14.1%	-14.8%
SMILES	L3MBTL1 inh	G9a inh	JMJD2A Tudor	PI5P4K alpha inh	HP1b chromo inh	BAZ2B block
Cc1cc(C)cc(N=c2c([N+](=O)[O-])nn(-c3ccc(Cl)cc3)n2O)c1	/	?	?	0.3	-26.5%	?
COc1cccc(-c2nc(NCC3CCCO3)c3ccccc3n2)c1O (stereo not drawn)	0.6%	?	?	6.6	-23.9%	?
Cc1ccc(-c2cc(C(=O)N(Cc3ccccc3)Cc3ccco3)no2)cc1F	/	?	-3.3%	/	31.5%	50.1µM*
O=C(Nc1ccccc1)c1cnc(N2CCCCC2)c2ccccc12	/	48.5%[59 µM]	18.7%	/	44.5%[57 µM]	11.9%
O=C(NC1(C(F)(F)F)NC(=O)N(CCc2ccccc2)C1=O)c1ccccc1Cl (stereo not drawn)	/	1.8%[59 µM]	-19.2%	/	19.7%	2.9%
O=C(NCCc1csc(-c2cccc(F)c2)n1)c1ccccc1C(F)(F)F	/	2.8%[59 µM]	0.0%	/	27.1%[57 µM]	7.2%
Cc1cccc(C)c1N1C(=O)[C@@H]2C(c3ccccc3Cl)=NO[C@@H]2C1=O	0.9%	50.1µM*	-10.1%	-1.6	5.5%	-1.7%
CCCCCS(=O)(=O)c1oc(-c2cccs2)nc1S(=O)(=O)c1ccc(C)cc1	/	3.55µM*	-14.9%	/	53.5%	-5.2%
Cc1ccc(C)n1-c1nnc(N2CCC(C(=O)Nc3ccccc3Br)CC2)s1	/	0.0%[59 µM]	-25.2%	/	14.6%	-13.2%
Cc1ccc2cc(C)c3nnc(SCc4ccc(C(=O)O)cc4)n3c2c1C	/	/	39.8µM*	1.6	26.7%	?
Cc1c(Cc2ccccc2)sc(/N=C/c2c(O)ccc3ccccc23)c1C(N)=O	-11.0%	3.16µM*	?	?	?	?
CCc1ccc(NC2=CC(=O)C(=O)c3ccccc32)cc1	-13.5%	4.2%[0.501 µM]	44.7µM*	-9.8	?	50.1µM*
O=C1CCN(C(=O)Nc2ccccc2Cl)N1	5.8%	10µM*	?	-7.2	1.7%	1.7%
COc1ccc(-c2ccc(C(C)=O)cc2)cc1C1C2C=CCCC2(C)C(=O)N1Cc1ccccc1 (stereo not drawn)	/	/	?	/	-5.8%	/
CCCCN1CCCc2cc(CN(CCCN3CCOCC3)C(=O)Nc3ccc(OCC)cc3)ccc21	/	?	12.6µM*	/	?	-26.3%
Cn1cccc1/C=N/N1CCN(c2ccccc2)CC1	?	31.6µM*	-10.5%[11.4 µM]	-1.0	?	50.1µM*
COc1ccc(C(=O)NNC(=S)NC(=O)c2cccs2)cc1	/	39.8µM*	-21.2%	0.6	27.7%	-11.9%
CC(C)COc1cccc(C(=O)NC(=S)NCc2cccnc2)c1	-10.1%	44.7µM*	?	-9.2	-15.7%	-35.0%
O=C(CCC1CCCC1)N1CCC(N2CCCCCC2)CC1	-3.9%	?	3.98µM*	1.3	?	56.2µM*
CNc1sc(C(=O)c2ccccc2F)c(N)c1-c1nc2ccccc2s1	/	?	50.1µM*	2.2	?	39.8µM*
